Screens as filed in PubChem BioAssay.
Tau fibril FP: tau fibrillization inhibition (FP); AID 1468; Potency, µM (top dose mostly 57.7 µM), for the others: top-dose activity, negative = inhibition, usual class: inhibitors; 0.39% of 280,000 active; P10636; K18 P301L tau heparin fibrillization, Alexa594 FP, 6 h; also: nearly all actives have a fitted effect of over 55% in size
Target sequence (P10636 561-689 P618L limits assumed): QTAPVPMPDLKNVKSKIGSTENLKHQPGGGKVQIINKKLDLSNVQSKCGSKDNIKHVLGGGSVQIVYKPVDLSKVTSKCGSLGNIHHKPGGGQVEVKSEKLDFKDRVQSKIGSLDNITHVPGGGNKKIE
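Steps: dispense K18 P301L tau (15 uM plus 0.24 uM Alexa 594 tracer, final) in pH 7 sodium acetate; add compound; add heparin (20 uM final); incubate 6 hr, 37 C; add ThT (30 uM final); after 1 hr ambient, read FP.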
Tau fluor cs: counter-screen for tau fibril formation inhibitors; tau K18 P301L Alexa594 fluorescence, heparin fibrillization; Potency, µM (doses to about 57.7 µM), for the others: top-dose activity change, negative = decrease; 0.93% of 280,000 active; also: nearly all actives have a fitted effect of over 55% in size
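Human tau K18 P301L (15 uM unlabeled, 0.24 uM Alexa 594-labeled) in 100 mM sodium acetate pH 7 with 20 uM heparin, 6 hr at 37 C. ThT 30 uM added, 1 hr ambient; Alexa 594 FP and total fluorescence read at 555/632 nm.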
PLK1 PBD block: inhibitors of human PLK1 polo-box domain binding; AID 720504; Potency, µM, without a hit: max response, negative = inhibition, usual class: inhibitors; P53350; 2.8% of 360,000 active; Plk1 PBD binding of FITC phosphopeptide, fluorescence polarization; also: series mostly up to about 57 µM; nearly all actives have a fitted effect of over 65% in size
Sfp PPTase inh: Sfp phosphopantetheinyl transferase inhibition. Biochemical Sfp PPTase activity, qHTS. Potency, µM, for the others: largest response in the series, negative = inhibition, hits mostly inhibitors. Q9F4F7. 3.5% of 310,000 active;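 also: the enzyme is Sfp with the accession as filed and its product quenches rhodamine fluorescence; 0% = enzyme reaction without inhibitor and -100% = no enzyme wells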
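Fluorescence-quenching assay with 15 nM Sfp, 5 uM rhodamine-CoA and 12.5 uM BHQ-2-labelled ybbR peptide in pH 7.6 Hepes/MgCl2 buffer. Enzyme was pre-incubated with compound for 15 min at room temperature. Rate was taken from the 30-min fluorescence change (525/598 nm).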
VDR inh: inhibitors of human vitamin D receptor; P11473; VDR-SRC2-3 peptide fluorescence polarization, 2 h; 0.93% of 400,000 active; Potency, µM, inactives show max response, negative = inhibition, hits mostly inhibitors
Target sequence (P11473 whole entry, looked up): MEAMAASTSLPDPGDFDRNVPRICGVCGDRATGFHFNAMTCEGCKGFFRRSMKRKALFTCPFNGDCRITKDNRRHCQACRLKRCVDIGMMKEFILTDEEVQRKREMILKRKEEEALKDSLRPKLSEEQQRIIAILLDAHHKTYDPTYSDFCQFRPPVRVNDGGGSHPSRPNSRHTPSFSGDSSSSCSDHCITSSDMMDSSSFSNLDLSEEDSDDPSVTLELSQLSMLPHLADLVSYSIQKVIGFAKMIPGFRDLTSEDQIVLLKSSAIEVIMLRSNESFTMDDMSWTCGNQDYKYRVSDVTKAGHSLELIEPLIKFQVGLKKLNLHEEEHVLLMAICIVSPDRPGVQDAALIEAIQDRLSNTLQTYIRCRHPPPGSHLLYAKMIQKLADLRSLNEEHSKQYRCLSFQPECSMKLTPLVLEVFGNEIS
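Fluorescence polarization assay of small-molecule disruption of VDR binding to coregulator peptide SRC2-3. Compounds and controls pin-transferred, then read after 2 h incubation at ambient room temperature.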
Tau ThT inhib: tau fibrillization inhibition (ThT binding); 2.1% of 270,000 active; recombinant tau K18 P301L (four-repeat tau fragment), heparin-induced fibrillization, ThT fluorescence; Potency, µM (top dose mostly 57.4 µM), for inactives: top-dose activity, negative = inhibition, usual class: inhibitors; AID 1460; also: nearly all actives have a fitted effect of over 55% in size
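K18 P301L tau (15 uM + 0.24 uM Alexa 594-tagged), heparin 20 uM, NaOAc pH 7, 6 h 37 C; ThT 30 uM, 1 h RT, ex 450/em 510 nm.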
An asterisk follows results filed as active; u = inconclusive; x = no result shown; [ ] = dose if it differs, or a comment. This is a sample that favours compounds with a hit; in the whole collection about 6% have one here. Calls follow the shape of the dose curve; as a rule, active = well fitted curve in the direction sought with a large enough effect; inconclusive = small, poorly fitted or top-dose-only effect, or another doubt; inactive = no such curve, though single readings can be large; an effect the other way counts as inactive or inconclusive. Unless noted, % is scaled to controls: 0 for no effect and ±100 for the full control effect; potency is read from the fitted curve at half-maximal effect.

SMILES	Tau fibril FP	Tau fluor cs	PLK1 PBD block	Sfp PPTase inh	VDR inh	Tau ThT inhib
Cc1ccc(-n2c(O)c(/C=N/Nc3ccc(S(=O)(=O)N4CCOCC4)cc3[N+](=O)[O-])c3ccccc3c2=O)c(C)c1	-9%	u	u	-18%	u	13µM*
CCOC(OCC)P(=O)(O)CCCNCc1ccc(Cl)c(Cl)c1	-8%	-3%	x	15%	-12%	3%
COC(=O)c1cc2sc(Cl)cc2n1Cc1nc(-c2cccc(C)c2)oc1C	-2%	-15%	x	u	x	-13%
C/C(=N\Nc1nc2ccccc2[nH]1)c1cc2ccccc2o1	u	u	-11%	u	3%	14µM*
O=C(Nc1ccccc1SC(=O)c1ccccc1)c1ccccc1	x	x	4.2µM*	x	x	x
O=[N+]([O-])c1cccc(S(=O)(=O)c2ccc(NCCO)c([N+](=O)[O-])c2)c1	8%	-1%	13µM*	5%	u	-3%
CCn1c(C)c(P(=O)(N2CCOCC2)N2CCOCC2)c2ccccc21	7%	11%	3%	7%	-2%	10%
N#Cc1cccc(NC(=S)Nc2ccccc2)c1	u	-9%	13µM*	-19%	-18%	-5%
C/C(=N\NC(=O)c1cc(C(C)(C)C)[nH]n1)C12CC3CC(CC(C3)C1)C2	-10%	-11%	17µM*	5%	-29%	1%
COc1ccc(-c2csc(NC(=O)CSc3nc(C)cs3)n2)cc1	x	x	1%	x	-10%	x
O=C1Nc2ccc(S(=O)(=O)N(CCO)CCO)c3cccc1c23	x	x	21µM*	15%	-30%	x
CC(C)N1C/C(=C/c2ccsc2)C(=O)/C(=C/c2ccsc2)C1	-6%	-8%	-18%	u	16µM*	u
O=[N+]([O-])c1cccc(N/N=C/c2ccc(N3CCOCC3)cc2)c1	x	x	-15%	0%	-2%	x
O=C(NC(=S)Nc1ccccc1C(=O)O)c1cncc(Br)c1	x	x	9.5µM*	10µM*	50µM*	x
O=C(Nc1ccc(S(=O)(=O)N(Cc2ccccc2)c2ccccc2)cc1)c1ccc([N+](=O)[O-])cc1	-6%	u	x	x	0%	7%
Cc1ccc(C)n1-c1cccc(C(=O)O)c1	u	-13%	x	-26%	x	u
O=C(CC1Sc2ncnn2C1=O)Nc1ccc(Cl)cc1 (centres undefined)	-9%	-12%	-22%	35µM*	-4%	u
CCc1cccc(NC(=O)C(Cc2ccccc2)NS(=O)(=O)c2ccc3c(c2)c(=O)n(C)c(=O)n3C)c1 (centres undefined)	-9%	-22%	x	x	-13%	1%
COC(=O)Cn1c2ccc(Cl)cc2c2nc(C)sc21	-8%	-19%	-7%	-1%	-10%	-12%
CC(=O)C1=C(O)C2(C)c3c(O)c(C)c(O)c(C(C)=O)c3OC2CC1=O (centres undefined)	x	x	2%	x	x	x
COc1ccc(CC(=O)N2CCc3cc(OC)c(OC)cc3C2COc2cc(C)cc(C)c2)cc1OC (centres undefined)	7%	-3%	x	x	14%	-9%
CC(C)c1ccc(/C=N/N2CCCCC2)cc1	0%	-3%	-12%	63µM*	-14%	-16%
CCOC(=O)c1cnc2ccc(OC)cc2c1Nc1ccc(N2CCN(C)CC2)cc1	x	x	6.7µM*	-8%	-4%	x
CN1CCN(c2ccc(Cl)cc2NC(=O)c2ccc(S(=O)(=O)N(C)C)cc2)CC1	-3%	-13%	-2%	-4%	-6%	-8%
CCOc1ccc(-c2n[nH]c(C)c2Oc2ccccc2OC)c(O)c1	-10%	u	-4%	5%	-6%	-5%
SMILES	Tau fibril FP	Tau fluor cs	PLK1 PBD block	Sfp PPTase inh	VDR inh	Tau ThT inhib
Cc1cc(C)cc(N2C(=O)CC(Sc3ncn[nH]3)C2=O)c1 (centres undefined)	2%	-8%	24µM*	35µM*	14%	u
CN1CCN(Cc2nc3ccccc3c(=O)n2Cc2nc(-c3cccc([N+](=O)[O-])c3)cs2)CC1	-5%	-18%	27µM*	-5%	-10%	u
O=C(O)c1cccc2c(/C=N/Nc3ccccn3)c[nH]c12	9%	-24%	1%	50µM*	-9%	x
CCOc1ccccc1CNc1ncnc2c1nc1n2CCCC1	-2%	-6%	x	x	6%	-2%
CC(=O)N1N=C(c2ccccc2)CC1c1cccs1 (centres undefined)	x	x	-2%	7%	2%	x
O=C(CSc1nc(-c2cccc(F)c2)[nH]c1-c1ccccc1)Nc1ccc2c(c1)OCCO2	u	11µM*[quencher]	x	x	7%	u
CCOc1ccc(S(=O)(=O)Nc2ccc3c(c2)OCO3)c2cccnc12	-7%	-20%	-12%	56µM*	-12%	-15%
N#C/C(=C\c1ccccc1)C(=O)Nc1sc2c(c1C(N)=O)CCC2	8%	-7%	x	x	-5%	1.4µM*
Fc1ccc(Nc2nc3nonc3nc2Nc2cccc(C(F)(F)F)c2)cc1	u	u	x	x	-2%	u
O=C(Nc1ccccc1)Nc1cc(Cl)cc(Cl)c1	11µM*	u	-1%	-14%	14%	u
CCc1ccc(Cn2c(CNS(=O)(=O)c3ccc4c(c3)CCCC4)nc3cccnc32)cc1	11%	-18%	x	x	5%	-13%
Cc1ccc(NC(=S)Nc2ccc3cn[nH]c3c2)cc1	u	-17%	-11%	-7%	-27%	u
CCN(CC)CCNC(=O)C1CCN(c2cc(C)nc3c(-c4ccc(Cl)cc4)c(C)nn23)CC1	10%	u	x	x	-18%	u
CCCC(C)(C)C(=O)N1CCC1(C)C(=O)Nc1cccc2ccccc12 (centres undefined)	x	x	4%	x	x	x
N#Cc1ccc(OCC(=O)Nc2nc(-c3ccncc3)cs2)cc1	x	x	-7%	x	-6%	x
Cc1cccc(C(=O)NCC(=O)OCc2cc(=O)n3nc(C)sc3n2)c1	7%	-2%	x	x	14%	-10%
CCCC(=O)N1CCN(c2ccc(NC(=O)c3ccc([N+](=O)[O-])o3)cc2)CC1	-1%	-17%	-20%	15%	3%	4µM*
O=C(c1ccccc1Br)N(Cc1ccccc1F)C1CCS(=O)(=O)C1 (centres undefined)	-3%	-29%	x	x	6%	u
NC1=NC(S)C2N=CN=C2N1 (centres undefined)	x	x	x	56µM*	u	x
COc1ccc(OC)c2sc(N(CCN(C)C)C(=O)c3cc(Cl)sc3Cl)nc12	-5%	-19%	-8%	56µM*	1%	-7%
FC(F)Oc1ccc(NC(=S)Nn2cnnc2)cc1	-13%	0%	6.7µM*	22µM*	u	u
CCOC(=O)C1CCN(S(=O)(=O)c2ccc3c(c2)N(C(C)=O)CC(C)S3)CC1 (centres undefined)	x	x	19µM*	14%	u	x
